TTR transcr act = TTR transcription activators in neuroblastoma reporter cells, primary screen, cell-based, luminescence, SH-SY5Y, TTR promoter Gaussia luciferase; AID 1117267, 2014; 100% = recombinant luciferase protein wells; 92,000 tested, 1.3% active; activation, % at 16.7 µM;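 active = activation above the mean of all tested compounds plus 3 SD, cut at about 9.5% in these data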;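 also: cells exposed to compounds for one day before reading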
Hits are given with their value; 0 = inactive. This is one part of a sample in which hits are shown more often than they occur.

SMILES	TTR transcr act
CCCCNC(=O)C[C@H]1C[C@@]2(C(=O)OC)C(=C[C@H](C3CCCC3)O[C@@H]2C)N(Cc2cccc3ccccc23)C1=O	0
CCOc1cc2c(cc1OCC)C(C(=O)O)C(c1cc(OC)c(OC)c(OC)c1)N(C)C2=O (stereo unspecified)	11.6
COC(=O)[C@]12C[C@H](CC(=O)NCc3ccc(C)o3)C(=O)N(Cc3cccc4ccccc34)C1=C[C@H](C(C)C)O[C@@H]2C1CC1	0
S=C(c1nc2ccccc2[nH]1)N1CCOCC1	10.0
CN1C(=O)CSc2ccc(NC(=O)NCc3ccc(F)cc3)cc21	0
Cc1nn(C)c(C)c1/C=N/NC(=O)c1csc2ccccc12	0
O=C(O)CCN1C(=O)NC2(CCCC2)C1=O	17.0
COc1cccc(N(C)C(=O)[C@@H](C)[C@@H](O)c2ccc(Cl)cc2)c1	0
O=C(OCC#CCSc1nnc(-c2cccs2)o1)c1ccc(F)cc1	0
CCOc1ccc(CCNC(=O)c2ccc(Oc3ccccc3)cc2)cc1OCC	0
Cc1ccc(/C=N\NC(=O)c2cncc(Br)c2)o1	0
CC(C)(C)OC(=O)NCCc1ccccc1/C=C/S(=O)(=O)NC1CCCC1	0
CCC(C)NCCCCOc1cc(C)cc(C(C)C)c1 (stereo unspecified)	0
Cc1cc(N2CCC(C)CC2)nc2ccccc12	0
CC(C)OC(=O)C1C(=O)CC(C)(O)C(C(=O)OC(C)C)C1c1cccnc1 (stereo unspecified)	12
O=C(c1ccc(NC(=O)C2(c3ccccc3)CCOCC2)cc1)N1CCOCC1	23.6
Cc1cc(C)nc(NS(=O)(=O)c2ccc(NC(=O)C3CC(=O)N(c4ccccc4)C3)cc2)n1 (stereo unspecified)	0
C=C(C)Cn1c(Sc2nnc(C)s2)nc2c1c(=O)[nH]c(=O)n2C	12
CCOC(=O)CCCC(=O)N1CCOCCOCCN(C(=O)CCCC(=O)OCC)CCOCCOCC1	0
Cc1c(C(=O)N2CCOCC2)oc2ccc(S(=O)(=O)N3CCCC3)cc12	0
Cc1ccc(CC(=O)OCC(=O)NC2CCCC(C)C2C)cc1C (stereo unspecified)	0
C[C@H]1CN([C@@H](C)CO)S(=O)(=O)c2ccc(Br)cc2O[C@H]1CN(C)Cc1ccccc1	0
O=S1(=O)c2ccc(N3CCC[C@@H]3CO)cc2O[C@H]2CCN1C2	0
COc1ccccc1C(=O)NC1CCCCN(Cc2ccc(Cl)cc2)C1=O (stereo unspecified)	0
COC(=O)[C@]12CCCCC=C1N(Cc1ccc(OC)cc1)C(=O)[C@@H]2CC(=O)N1CCSCC1	0
SMILES	TTR transcr act
C[C@H]1[C@H](NC(=O)c2ccc(Cl)c(Cl)c2)CC[C@@]23CCCN2C(=O)CCC[C@@H]13	0
COc1cccc(C(=O)n2ccc3ccc(-c4ccc5ccn(Cc6ccccc6)c5c4)cc32)c1	0
CC1CCN(c2nnc(N3CCC(C)CC3)c3ccccc23)CC1	15.3
COC(=O)[C@H]1C[C@]2(C/C=C(\C)CCC=C(C)C)c3ccccc3N[C@H]2N1	0
CC(C)CCN1C(=O)COc2ccccc2C1c1nnnn1-c1ccc2c(c1)OCCO2 (stereo unspecified)	0
CCOC(=O)C(C)NC(=O)C(NC(=O)C1CCC(CC)CC1)C(C)C (stereo unspecified)	10.5
Cc1cccc(-c2nc(CSc3nc4c(c(=O)[nH]3)CCC4)c(C)o2)c1	0
CCOC(=O)C1(Cc2ccc(OC)cc2)CCN(C(=O)Cn2cnnn2)CC1	0
Oc1ccc(CNc2cccnc2)c2cccnc12	0
Cc1ccccc1CN1CCCCC(NC(=O)Nc2cccc([N+](=O)[O-])c2)C1=O (stereo unspecified)	0
CCCC[C@H](C(=O)N(C)c1cccc(OC)c1)[C@@H](O)c1ccc(Cl)cc1	0
Cc1ccc(-c2c(NC(=O)c3cccc(C)c3)nc3ncccn23)cc1	0
COc1ccc(N(C(C)C(=O)N/N=C/c2cccnc2)S(C)(=O)=O)cc1 (stereo unspecified)	0
CCOC(=O)CCCNC(=O)OC1CC2CC1[C@H]1CCCCN1[C@H]2Cc1ccccc1 (stereo partly specified)	0
O=[N+]([O-])c1ncccc1OCCOc1ccc(Cl)cc1Cl	0
COC[C@H]1CCCN1c1cccc2c1S(=O)(=O)N1CC[C@@H](C1)O2	0
CCCCCCCCN1C(=O)[C@@H](CC(=O)N2CCC(c3ccccc3)CC2)C[C@@]2(C(=O)OC)C1=C[C@H](COCc1ccccc1)O[C@@H]2C	0
COc1ccc(C(=O)Nc2ccc(C)cn2)c(OC)c1	0
CCN(CC)S(=O)(=O)c1ccc(NS(=O)(=O)c2cccc(C)c2)cc1	10.0
O[C@@H]1CN(CC2CCCCC2)[C@@H](c2ccccc2)C[C@H]1n1cc(C2CC2)nn1	0
O=C(NC(=O)c1ccccc1Cl)Nc1ccc(-c2cnco2)cc1	0
CN(C)[C@@H]1CCN(c2cccc3c2S(=O)(=O)N2CC[C@H](C2)O3)C1	0
O=C(OCCNC(=O)c1cc2ccccc2oc1=O)c1cccnc1	12
Cc1ccc(OCC(O)CN2CCN(c3ccccn3)CC2)c(C)c1 (stereo unspecified)	0
COc1ccc(C)cc1NC(=O)C1CCC(CNc2c(N3CCOCC3)c(=O)c2=O)CC1 (stereo unspecified)	0

Screening data: PubChem BioAssay, The Scripps Research Institute Molecular Screening Center
